BJeLR viability: MLPCN primary cell-based screen for lethality selective to Ras in HRASV12 cells; BJeLR (HRASV12) viability, CellTiter-Glo ATP luminescence, 48 h; hit rate 0.17% among 300,000; inhibition, % (no concentration beside the values); in the data active = inhibition above about 50%; inconclusive = no clear call, values can overlap the other calls
Bead autofluor: compound fluorescence in toxin protease inhibitor counterscreen | fluorescence intensity (no concentration beside the values) | AID 624483 | hit rate 3.1% among 360,000 | compound autofluorescence counterscreen, microsphere flow cytometry; active compounds read high; in the data active = fluorescence intensity above about 16000; inconclusive = no clear call, values can overlap the other calls
BoNT-F LC inh: BoNT/F light chain protease inhibitors, primary screen, biochemical, flow cytometry, MLPCN library; Multiplex microsphere protease cleavage assay; hit rate 0.22% among 360,000; inhibition, % at 10 µM; Botulinum neurotoxin type F light chain protease (Clostridium botulinum); in the data active = inhibition above about 35%, passing the limit was not always enough; inconclusive = no clear call, values can overlap the other calls
BoNT-A LC inh2: BoNT/A light chain protease inhibitors, primary screen, biochemical, flow cytometry, MLPCN library. hit rate 0.17% among 360,000. Botulinum neurotoxin type A light chain protease (Clostridium botulinum A str. ATCC 3502). inhibition, % at 10 µM. multiplex microsphere protease substrate cleavage
Anthrax LF inh2: Bacillus anthracis LF protease inhibitors, primary screen, biochemical, multiplex microsphere, MLPCN library; AID 588501, 2011; hit rate 0.12% among 360,000; multiplex microsphere protease cleavage assay; inhibition, % at 10 µM; Lethal factor (Bacillus anthracis), P15917
Target sequence (P15917 whole entry, looked up): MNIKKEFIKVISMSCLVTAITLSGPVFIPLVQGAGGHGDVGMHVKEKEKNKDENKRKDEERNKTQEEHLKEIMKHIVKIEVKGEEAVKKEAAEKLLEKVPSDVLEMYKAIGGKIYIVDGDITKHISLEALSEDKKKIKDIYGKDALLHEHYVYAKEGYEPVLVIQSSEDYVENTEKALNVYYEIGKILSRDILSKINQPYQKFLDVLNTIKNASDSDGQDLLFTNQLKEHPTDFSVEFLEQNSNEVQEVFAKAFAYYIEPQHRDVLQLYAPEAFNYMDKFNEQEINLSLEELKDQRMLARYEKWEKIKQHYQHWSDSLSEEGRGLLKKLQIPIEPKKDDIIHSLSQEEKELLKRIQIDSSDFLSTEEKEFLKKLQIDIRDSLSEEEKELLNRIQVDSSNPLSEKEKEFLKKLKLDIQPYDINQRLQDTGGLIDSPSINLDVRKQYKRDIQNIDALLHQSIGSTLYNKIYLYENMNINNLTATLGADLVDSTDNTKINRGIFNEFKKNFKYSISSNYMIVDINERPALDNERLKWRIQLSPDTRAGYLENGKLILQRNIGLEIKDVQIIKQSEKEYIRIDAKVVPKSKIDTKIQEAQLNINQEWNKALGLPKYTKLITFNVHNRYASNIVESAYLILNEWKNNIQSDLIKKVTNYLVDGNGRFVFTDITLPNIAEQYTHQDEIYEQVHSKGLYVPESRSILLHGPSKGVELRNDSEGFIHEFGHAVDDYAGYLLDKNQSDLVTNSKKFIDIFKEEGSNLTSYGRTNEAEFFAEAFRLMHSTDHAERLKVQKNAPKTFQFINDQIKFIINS
Vc quorum ag: inducers of Vibrio cholerae quorum light production without autoinducers, primary screen, BH1578 luxS cqsA deficient, single point | V. cholerae BH1578 lux reporter, luminescence, 6 h | activation, % at 18.7 µM | hit rate 0.16% among 350,000 | AID 588436, 2011; in the data active = activation mostly above about 9.7%, no sharp cut-off; inconclusive = no clear call, values can overlap the other calls; inactive = mostly below about 3.7%
Numbers stand for hits; – = inactive; ? = inconclusive; · = not tested or not shown. A selection: hits, their analogues and other compounds. The true share with any hit is near 3.7%. Cut-off read from the data, not from the text of the source, unless noted: active = inhibition above about 30%; inconclusive = no clear call, values can overlap the other calls; inactive = below that.

SMILES	BJeLR viability	Bead autofluor	BoNT-F LC inh	BoNT-A LC inh2	Anthrax LF inh2	Vc quorum ag
Cc1ccccc1NC1=NC(=S)N(CC(N)=O)C12CCOC(C)(C)C2 (configuration not stated)	–	–	45	–	–	–
C(=N\n1cnc2ccccc21)/c1cccnc1	–	22275	–	–	–	–
CC1(C2CC(=O)c3c(O)ccc(O)c3C2)OCCO1 (configuration not stated)	·	–	–	–	–	–
O=C(OCC(=O)N1CCN(c2ccccc2)CC1)c1cccc(Cl)c1	–	23047	–	?	–	–
CC1(C(=O)N2CCCCC2)CCN1C(=O)c1ccccc1CCc1ccccc1 (configuration not stated)	·	–	–	–	–	–
Cc1ccc(CN2CCN(C(=O)c3ccco3)CC2)cc1	–	–	–	–	–	–
O=C(CSc1nc2ccccc2c(=O)n1Cc1ccco1)NCc1ccco1	–	–	–	–	–	–
Cc1ccc(C)c(S(=O)(=O)C(C#N)c2nc3ccccc3nc2N2CCOCC2)c1 (configuration not stated)	–	?	?	?	?	–
COC(=O)/C(=C1/Oc2cc(C)oc(=O)c2S1)C(F)(F)F	–	21329	–	?	–	–
COc1ccc(S(=O)(=O)N2CCOC2CNC(=O)C(=O)NCc2ccc3c(c2)OCO3)cc1C (configuration not stated)	·	–	–	–	–	–
Cc1occc1-c1nc(-c2ccncc2)no1	–	21018	–	–	–	–
O=C(Nc1cccnc1)C1Cc2c(-c3ccc4c(c3)OCO4)ccnc2O1 (configuration not stated)	·	–	–	–	–	–
Cc1ccc(S(=O)(=O)N(C)c2ccc(OC(C)C(=O)N(C)c3ccccc3)cc2)cc1 (configuration not stated)	·	–	–	–	–	–
O=C1NC[C@@H](CCCCN2CCN(CCc3ccc(O)cc3)C(=O)C2=O)N(CCC2CCCCC2)C1=O	·	–	–	–	–	·
CCCNS(=O)(=O)c1ccc(OCC(=O)NCCC2=CCCCC2)cc1	–	25068	–	–	–	–
COc1ccc(NC(=O)c2oc3ccccc3c2NC(=O)c2ccco2)c(OC)c1	–	23875	–	–	–	–
CCCCC[C@@H](C)N1C[C@@H](COCc2ccccc2)Oc2cc(N3CC[C@H](N(C)C)C3)ccc2S1(=O)=O	·	–	–	–	–	·
COc1ccc(C(=O)Nn2cc3c(c2-c2ccccc2)c(=O)n(C)c(=O)n3C)cc1	–	20615	–	–	–	–
Cc1ccc(N/C=C/C(=O)c2sc(-c3ccccc3)nc2C)cc1	–	–	–	32	–	–
Cc1ccccc1Cn1cc(NC(=O)c2noc3c2CC(C(C)(C)C)CC3)cn1 (configuration not stated)	–	16905	–	?	–	–
Cc1c(C(=O)N2CCN(C)CC2)oc2c1C(=O)CC(C)(C)C2	–	21465	–	–	–	–
COc1cc(OC)c(CNC2CCCCCC2)cc1Br	–	–	–	–	–	–
CSc1ccc(C(O)c2ncc(-c3ccc(F)cc3)[nH]2)cc1 (configuration not stated)	·	–	–	–	–	–
CC(C)c1c(C(=O)Nc2ccccc2)c(-c2ccccc2)c(-c2ccc(F)cc2)n1CC[C@@H](O)C[C@@H](O)CC(=O)O	·	–	–	–	–	–
COc1ccc(S(=O)(=O)N(C)C[C@H]2OCc3cnnn3CCCC(=O)N([C@@H](C)CO)C[C@H]2C)cc1	·	–	–	–	–	–
SMILES	BJeLR viability	Bead autofluor	BoNT-F LC inh	BoNT-A LC inh2	Anthrax LF inh2	Vc quorum ag
COc1ccncc1-c1ccccc1C1=CC(=O)CC(C)(C)C1=O	·	–	–	–	–	–
CCOC(=O)C1=C[C@@H](C(C)(C)C)N(S(=O)(=O)c2ccc(C)cc2)[C@H]1c1ccc(C)cc1	·	–	–	–	–	·
Cc1cc(C)cc(CC(=O)N2CCC2(C)C(=O)NS(=O)(=O)c2cc(C)ccc2F)c1 (configuration not stated)	·	–	–	–	–	–
O=C1C2=C(SCCS2)C(=O)N1c1ccccc1	–	19116	–	–	–	–
Nc1nonc1-n1nnc(C(=O)N/N=C/c2cccc(F)c2)c1CN1CCCC1	–	–	–	–	–	28.1
CC(=O)NC1(C(F)(F)F)N=C2SCCN2C1=O (configuration not stated)	–	22076	–	?	–	–
O=C(COC(=O)c1ccc(S(=O)(=O)NCc2ccco2)cc1)Nc1ccccc1OC(F)F	–	–	–	–	–	–
CCn1c(CNC(=O)c2cccs2)nnc1SCC(=O)Nc1cc(Cl)ccc1C	–	21203	–	?	–	–
C[C@@H]1CN([C@@H](C)CO)C(=O)CCCn2nncc2CO[C@@H]1CN(C)C(=O)CCC(F)(F)F	·	–	–	–	–	–
C[C@@H]1CN([C@@H](C)CO)C(=O)c2cc(Br)cnc2O[C@@H]1CN(C)Cc1cncnc1	·	–	–	–	–	–
CC1CCCCC12NC(=O)N(CC(=O)NCc1ccco1)C2=O (configuration not stated)	·	–	–	–	–	–
CC(O)(c1cccc(F)c1)c1nc(-c2csc3ccccc23)cs1 (configuration not stated)	·	–	–	–	–	–
COc1ccc(Cc2c(-c3cccc(Cl)c3)nc3ccc(Cl)cn23)c(C)c1	·	–	–	–	–	·
O=C1/C(=C/c2ccc([N+](=O)[O-])cc2)C=C(c2ccccc2)N1c1ccc(O)cc1	–	22121	–	–	–	–
Cc1cc(C)cc(C(O)c2ncc(-c3ccccc3F)[nH]2)c1 (configuration not stated)	·	–	–	–	–	–
Cc1cccc(OCc2n[nH]c(=S)o2)c1	–	24801	–	–	–	–
Cc1nn(C)cc1CNC(=O)c1ccccc1Br	–	16520	–	?	–	–
CCOc1ccc(NC(=O)Nc2cc(C)ccc2F)cc1	–	16132	–	–	–	–
CSc1nc(-c2ccccc2)ccc1C(N)=O	–	21978	–	?	–	–
Cc1ccc(S(=O)(=O)NCC(=O)NC2CCCC2)cc1	–	23092	–	–	–	–
CC(C)(C)C1CCc2onc(C(=O)NCc3ccc(F)cc3)c2C1 (configuration not stated)	·	22455	–	–	–	–
CCOc1cc2c3c(c1)C1(Nc4ccccc4S1)C(=O)N3C(C)(C)CC2C (configuration not stated)	–	23624	–	?	–	–
CC(C)CCn1cnc2c(NCc3ccccc3)ncnc21	–	24204	–	–	–	–
COc1ccc(C)cc1NC(=O)c1ccc2c(c1)OCO2	–	21822	–	–	–	–
O=C(CN(Cc1ccccc1)S(=O)(=O)c1ccc(Br)cc1)NCc1ccco1	–	23735	–	–	–	–
CCCCOC(=O)c1ccc(NC(=O)Nc2ccc(OC)c(OC)c2)cc1	–	–	–	–	–	·
CC(=O)NCCNc1nc2cc(-c3ccccc3CO)sc2c(=O)n1C	·	–	–	–	–	–
Cc1ccc(CNC(=O)CC[C@H]2O[C@@H](n3cc(C)c(=O)[nH]c3=O)C[C@@H]2O)o1	·	–	–	–	–	·
Cn1c(=O)c2c(nc(CN3CCN(C(=O)c4ccco4)CC3)n2Cc2ccc(Cl)cc2)n(C)c1=O	–	18363	–	–	–	–
Cc1ccccc1N1CCN(CCN2C(=O)CC(=C3c4ccccc4-c4ccccc43)C2=O)CC1	–	16193	–	–	–	–

Screening data from PubChem.
